# Data reported in ChEMBL document CHEMBL3988442, “University of Dundee, Small-Polar-MMV Screening Library” (2021).
# About 950 (1.4%) of roughly 69,000 compounds showed an effect of 50% or more. Shown is part of a subset that was picked to be rich in strong results.
# Test system: Mycobacterium tuberculosis
# Assay: Cornell M. t heat shock assay; note: in the data most compounds retested in dose-response had high values
# Format: functional, organism-based
# Parameters: dose or concentration left out as unconfirmed
row,SMILES,Percent Effect
1,CNC(=O)c1cc(C2CCCN2)n[nH]1.Cl (centres undefined),10.86%
2,CCc1c(C)sc(NC(=O)CN2CCOCC2)c1C(=O)OC,24.22%
3,COc1ccc(F)cc1C(=O)N1C[C@H]2C[C@H](OC)C[C@H]2C1,-3.804%
4,Cc1cc(=O)[nH]c(-n2nc(C3CC3)cc2N)n1,101%
5,Cn1cc(C2CC(=O)NC23CCN(C(=O)Cc2ccccn2)CC3)cn1.O=C(O)C(F)(F)F (centres undefined),-20.75%
6,COCCCNC(=O)Cn1c(C)cc(=O)n2nc(-c3cccs3)nc12,14.25%
7,CN(Cc1noc(C2CC2)n1)C1CCN(Cc2ccncc2)C1 (centres undefined),51.32%
8,CN1CCN(S(=O)(=O)c2ccccc2)Cc2cccnc21.O=C(O)C(F)(F)F,19.11%
9,CN1CCCN(C(=O)c2ccnn2-c2ccc3ccccn23)CC1.O=C(O)C(F)(F)F,-45.73%
10,CSc1[nH]nc(NC(=O)c2ccccc2)c1C#N,-4.998%
11,c1coc(-c2nc3c(c(NCc4n[nH]c5c4CCC5)n2)CCNCC3)c1,-50.31%
12,c1cnnc(N2CCCC2CNCc2nc(C3CC3)no2)c1 (centres undefined),52.74%
13,Cc1noc(C)c1CN1CCN(C(=O)CCn2cncn2)CC1,-3.616%
14,CN(C)CCN1C(=O)CCC12CCN(Cc1cccs1)CC2.O=C(O)C(F)(F)F.O=C(O)C(F)(F)F,-4.329%
15,O=C(O)C(F)(F)F.O=C(c1ccoc1)N1CC[C@@H]2O[C@@H](COCCN3CCCC3)CC[C@@H]21,-1.941%
16,C[C@H]1CN(c2ccccn2)C[C@@]12CCN(Cc1cccnc1)C2=O.O=C(O)C(F)(F)F.O=C(O)C(F)(F)F,-8.389%
17,CN(C)Cc1cc(C2CCCCN2S(=O)(=O)Cc2ccccc2)nn1C.Cl (centres undefined),-25.85%
18,c1ccc(CCN2CCCC2c2ccnc(Nc3cnccn3)n2)cc1 (centres undefined),57.03%
19,COCCNc1nc(C)nc2c1CCN(C[C@H]1CC[C@@H](N)CC1)CC2,-33.02%
20,CCC(=O)Nc1ccc2c(c1)C1(CCOCC1)CN2CCOC.O=C(O)C(F)(F)F,46.17%
21,O=C(COCCc1ccccc1)N1CCCC(n2cccn2)C1 (centres undefined),11.3%
22,Cc1ccc(CNC(c2cccc(F)c2)c2nccn2C)o1.Cl (centres undefined),79.6%

row,SMILES,Percent Effect
1,CCc1nc(CN2CCCN(C(=O)c3cn[nH]c3C)CC2)cs1,14.33%
2,Cc1nc(NC(=O)C2(C)CN(C)CCO2)sc1C.Cl (centres undefined),-1.317%
3,COc1ccc(CNC(C)Cn2cccn2)cc1F (centres undefined),-3.821%
4,CCN(CC)C(=O)c1ccc(-c2ccsc2)nc1C,85.72%
5,Cc1cccc(NC(=O)N2CCCn3cnc(CN(C)C(C)C)c3C2)c1.O=C(O)C(F)(F)F,-43.51%
6,Cc1cnc(NC(=O)c2cccc(CN(C)Cc3ccno3)c2)s1,6.699%
7,CCCn1cc(-c2cc(-c3cc(CC)n[nH]3)c(C#N)c(N)n2)c(C)n1,41.25%
8,CC(C)NC(=O)N1Cc2nccn2CC(COc2cccnc2)C1.O=C(O)C(F)(F)F (centres undefined),-13.64%
9,Cc1ccc(CN(Cc2nc3c(cnn3C)c(=O)[nH]2)C(C)C)s1,-2.161%
10,COCC(=O)N1CC[C@@H]2O[C@@H](C)C[C@H]2C1,-1.773%
11,COc1cc(-c2cc(NC3CCCC3)nc3[nH]ccc23)nc(N)n1,101.075%
12,CC(C)=CCS(=O)(=O)Cc1nc(C(C)C)no1,58.075%
13,Cc1cc(NC2CCCN(Cc3ccc(F)cc3)C2)n2nc(C)cc2n1 (centres undefined),55.79%
14,CNC(=O)c1cn(C(C)(C)C)c2ncccc12,4.278%
15,Cc1nn(C)c2nc(N(Cc3ccccn3)CC3CCCO3)sc12 (centres undefined),-20.31%
16,CS(=O)(=O)NCc1cc(=O)n2c(n1)CN(CC1CC1)CCC2.O=C(O)C(F)(F)F,5.307%
17,CCN(CC)C(=O)Cn1ccc2cc(NC(=O)C3CC3)ccc21,25.7%
18,CCCc1noc(CN2CCCC2c2ccsc2)n1 (centres undefined),4.131%
19,CN(Cc1cn2c(n1)CN(CC1CC1)CC2)Cc1ccco1.O=C(O)C(F)(F)F.O=C(O)C(F)(F)F,9.036%
20,CN(C)CC(=O)N1CCC2(CC1)CN(c1ccsc1)C(=O)CO2.O=C(O)C(F)(F)F,-14.58%
21,CCOCCCNC(=O)c1cn(C(C)(C)C)c2ncccc12,48.73%
22,O=C(O)C(F)(F)F.O=C(O)C(F)(F)F.O=C(O)C(F)(F)F.O=C1C[C@H]2[C@@H](CCN2Cc2ccccn2)N1Cc1cccnc1,-6.498%

row,SMILES,Percent Effect
1,CCc1ccc(CN(C)Cc2nc(-c3cnccn3)no2)nc1,20.61%
2,O=C(Nc1cccnc1)[C@H]1C[C@@H]2CN(S(=O)(=O)C3CC3)C[C@H]1O2,-11.95%
3,Cc1cnn(CCNCc2nc(-c3ccsc3)oc2C)c1,-4.227%
4,c1ccc(Oc2ncccc2CNCc2ccccn2)cc1,69.15%
5,CN(Cc1cncnc1)[C@@H]1CN(C(=O)C2CC2)[C@@H]2CCCO[C@H]12.O=C(O)C(F)(F)F,8.478%
6,O=C(NCc1cnc2n1CCN(CC1CC1)C2)C1CC1.O=C(O)C(F)(F)F,-32.01%
7,CN1CCCCc2c1nc1c(c2N)CCC1.O=C(O)c1cc([N+](=O)[O-])ccc1Cl,-19.05%
8,COc1nc2cc(C)ccc2cc1CN(C)Cc1n[nH]c2c1CCCC2,2.274%
9,CN(CC(=O)NC(Cc1ccsc1)c1cccnc1)Cc1ccccn1.Cl (centres undefined),-24.9%
10,Cc1cc(C)n(C2=NC(NCCC(C)C)c3c(sc4c3CCCC4)N2)n1 (centres undefined),11.87%
11,CC1CN(C)CCN1C(=O)c1cnc2c(cnn2C2CCCC2)c1 (centres undefined),-19.82%
12,Cl.O=C(Nc1ccc(F)cc1)C(c1ccccc1)N1CCOCC1 (centres undefined),-22.41%
13,c1ccc2c(c1)CN(c1ncnc3c1CCNC3)CCO2,22.91%
14,CC1CN(CC2CCCC2)CCN1c1ccc2nncn2n1 (centres undefined),85.93%
15,COc1ccc2nc(C)c(C(=O)NCCN3CCS(=O)(=O)CC3)cc2c1,0.03382%
16,CN(C)[C@@H]1CN(Cc2cnn(C)c2)[C@@H]2COC[C@H]12.O=C(O)C(F)(F)F.O=C(O)C(F)(F)F.O=C(O)C(F)(F)F,-14.51%
17,Cc1cccnc1CN(C)C(C(=O)O)c1ccc(-n2cccn2)cc1 (centres undefined),85.61%
18,Cn1ccc(C(=O)N2CCCC(c3cc(O)n(C)n3)C2)n1 (centres undefined),-7.619%
19,CC1(C)CC(N(Cc2cccnc2)Cc2cccc(F)c2)CC(C)(C)N1.O=C(O)CC(O)(CC(=O)O)C(=O)O,-20.05%
20,CCc1nc(-c2ccnc(N3CCNCC3)n2)no1.Cl.Cl,-8.056%
